Where “and” joins values, the source holds several entries; their conditions need not be identical. Equal entries are not always repeated. More than one record can exist for a structure, and the calls need not agree. Calls of active or inactive are those of the source. Rule for the calls: active = hit-call score of the fitted dose curve at least 0.9, where 1 is the maximum; inactive = score below 0.9.
Tests used:
[1] = ATG_GRE_CIS: Attagene CIS-FACTORIAL HepG2 Assay for human Glucocorticoid Response Elements (GRE) (AID 2282947); settings: HepG2 GRE cis-reporter, Attagene multiplex mRNA; actives raise or lower the signal
How it was run: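 Fluorescence intensity of reporter-specific cDNA fragments, separated by capillary electrophoresis, provides the signal. Constructs carry cis-regulating promoters in transiently transfected HepG2 liver cells; 24 h incubation; fitting is bidirectional against DMSO.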

[2] = ATG_ISRE_CIS: Attagene CIS-FACTORIAL HepG2 Assay for human Interferon Regulatory Factor 1 (IRF1) binding to an Interferon-Stimulated Response Element (ISRE) (AID 2282948); settings: HepG2 ISRE cis-reporter (Attagene), mRNA transcription readout; actives raise or lower the signal
How it was run: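 Endogenous transcription factor activity read as reporter transcript abundance via RT-PCR and capillary electrophoresis. HepG2 cells transiently transfected, 24 h chemical exposure. Gain or loss fitted against DMSO baseline.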

[3] = ATG_M_32_CIS: Attagene CIS-FACTORIAL HepG2 Assay for M32 Transcription Factor (Internal Marker) (AID 2282949); settings: HepG2 Attagene cis-factorial M32 reporter, mRNA; actives raise or lower the signal;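 note: background control marker of the multiplexed CIS panel rather than a real target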
How it was run: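 HepG2 human liver cells transiently transfected with cis-promoter-driven multiple reporter transcription units, dosed 24 h. Reporter mRNA quantified by RT-PCR, FAM-labelled primer extension, HpaI digest and capillary electrophoresis; bidirectional fit versus DMSO baseline.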

[4] = ATG_M_06_CIS: Attagene CIS-FACTORIAL HepG2 Assay for M06 Transcription Factor (Internal Marker) (AID 2282950); settings: HepG2 Attagene CIS-FACTORIAL M06 internal marker reporter; actives raise or lower the signal
How it was run: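 Internal background marker within multiplexed cis-reporter HepG2 system. Cells transiently transfected, dosed 24 h; reporter mRNA measured by RT-PCR, HpaI digestion and capillary electrophoresis. Bidirectional fit relative to DMSO.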

[5] = biological target: Hypoxia-inducible factor 1-alpha (Homo sapiens) (UniProt Q16665); assay: ATG_HIF1a_CIS: Attagene CIS-FACTORIAL HepG2 Assay for human Hypoxia Inducible Factor 1 (HIF1A) (AID 2282951); settings: HepG2 Attagene cis-factorial HIF1a reporter transcription; actives raise or lower the signal
Hypoxia-inducible factor 1-alpha (Homo sapiens), sequence (Q16665 whole entry, looked up): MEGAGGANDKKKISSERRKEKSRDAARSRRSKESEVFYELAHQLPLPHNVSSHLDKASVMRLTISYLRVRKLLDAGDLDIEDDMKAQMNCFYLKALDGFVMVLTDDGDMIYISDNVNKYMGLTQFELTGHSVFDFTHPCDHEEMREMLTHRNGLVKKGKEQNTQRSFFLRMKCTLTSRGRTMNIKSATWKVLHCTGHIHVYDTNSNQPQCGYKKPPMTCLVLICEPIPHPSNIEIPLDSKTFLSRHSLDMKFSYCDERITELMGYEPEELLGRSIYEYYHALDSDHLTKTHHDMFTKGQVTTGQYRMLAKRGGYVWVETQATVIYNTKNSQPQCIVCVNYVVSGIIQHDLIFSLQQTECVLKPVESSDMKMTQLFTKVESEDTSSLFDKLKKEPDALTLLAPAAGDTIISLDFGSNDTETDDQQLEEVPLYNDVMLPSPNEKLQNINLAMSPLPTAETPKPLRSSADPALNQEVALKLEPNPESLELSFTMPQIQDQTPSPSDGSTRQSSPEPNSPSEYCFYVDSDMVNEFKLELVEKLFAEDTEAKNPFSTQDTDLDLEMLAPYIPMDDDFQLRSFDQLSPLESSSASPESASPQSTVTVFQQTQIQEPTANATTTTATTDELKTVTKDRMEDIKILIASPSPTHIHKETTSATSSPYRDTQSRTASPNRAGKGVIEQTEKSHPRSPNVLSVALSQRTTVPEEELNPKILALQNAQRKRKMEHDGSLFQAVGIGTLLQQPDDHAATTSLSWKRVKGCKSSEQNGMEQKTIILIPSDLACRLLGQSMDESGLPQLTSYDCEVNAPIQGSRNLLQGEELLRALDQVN
How it was run: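 Cis-element reporter constructs were transiently transfected into HepG2 cells, which were treated for 24 h; reporter RNA was reverse-transcribed, amplified, labelled and resolved by capillary electrophoresis.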

[6] = biological target: Hepatocyte nuclear factor 6 (Homo sapiens) (UniProt Q9UBC0); assay: ATG_HNF6_CIS: Attagene CIS-FACTORIAL HepG2 Assay for human Hepatocyte Nuclear Factor 6 (HNF6) (AID 2282952); settings: HepG2 Attagene cis-factorial HNF6 reporter transcription; actives raise or lower the signal
Hepatocyte nuclear factor 6 (Homo sapiens), sequence (Q9UBC0 whole entry, looked up): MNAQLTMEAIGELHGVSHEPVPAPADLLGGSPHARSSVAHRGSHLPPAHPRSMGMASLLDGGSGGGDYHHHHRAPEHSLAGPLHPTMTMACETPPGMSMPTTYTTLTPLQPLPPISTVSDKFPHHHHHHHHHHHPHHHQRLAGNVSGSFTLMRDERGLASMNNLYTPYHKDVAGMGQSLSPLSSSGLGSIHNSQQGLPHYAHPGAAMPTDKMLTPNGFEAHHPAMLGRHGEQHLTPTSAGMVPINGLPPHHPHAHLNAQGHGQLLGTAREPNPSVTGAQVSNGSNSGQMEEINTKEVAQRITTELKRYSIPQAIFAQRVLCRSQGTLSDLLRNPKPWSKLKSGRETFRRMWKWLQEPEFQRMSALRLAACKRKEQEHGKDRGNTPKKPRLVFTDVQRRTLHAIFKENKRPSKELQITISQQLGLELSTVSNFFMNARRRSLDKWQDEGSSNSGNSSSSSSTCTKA
How it was run: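 Endogenous factor activity read in transiently transfected HepG2 via promoter-regulated reporter transcripts. RNA harvested 24 h post-dosing, reverse-transcribed, PCR-amplified, FAM-labelled, HpaI-digested and resolved by capillary electrophoresis; fitted in both directions against DMSO.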

[7] = biological target: Heat shock factor protein 1 (Homo sapiens) (UniProt Q00613); assay: ATG_HSE_CIS: Attagene CIS-FACTORIAL HepG2 Assay for human Heat Shock Transcription Factor 1 (HSE) (AID 2282953); settings: HepG2 HSE cis-reporter, Attagene RNA transcription; actives raise or lower the signal
Heat shock factor protein 1 (Homo sapiens), sequence (Q00613 whole entry, looked up): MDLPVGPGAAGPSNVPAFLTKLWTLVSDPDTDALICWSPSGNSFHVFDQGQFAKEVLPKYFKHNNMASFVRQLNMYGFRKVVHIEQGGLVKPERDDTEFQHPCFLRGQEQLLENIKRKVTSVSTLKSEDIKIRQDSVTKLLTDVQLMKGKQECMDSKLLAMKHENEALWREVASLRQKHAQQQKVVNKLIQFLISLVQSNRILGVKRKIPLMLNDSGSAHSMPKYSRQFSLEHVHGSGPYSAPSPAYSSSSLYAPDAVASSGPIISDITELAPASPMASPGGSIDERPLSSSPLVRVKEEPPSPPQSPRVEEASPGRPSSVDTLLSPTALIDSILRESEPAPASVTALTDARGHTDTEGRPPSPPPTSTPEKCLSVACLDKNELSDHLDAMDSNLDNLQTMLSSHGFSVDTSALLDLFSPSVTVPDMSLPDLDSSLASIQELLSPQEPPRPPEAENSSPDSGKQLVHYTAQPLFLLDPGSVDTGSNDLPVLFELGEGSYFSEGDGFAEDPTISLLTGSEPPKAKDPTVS
How it was run: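 HepG2 cells transfected with cis-promoter reporter units sensing endogenous transcription factor activity; reporter mRNA quantified 24 h post-dose by RT-PCR and capillary electrophoresis of 6-FAM-labelled products. Bidirectional fitting against DMSO.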

[8] = ATG_MRE_CIS: Attagene CIS-FACTORIAL HepG2 Assay for human Metal Responsive Element (MRE) (AID 2282954); settings: HepG2 MRE cis-reporter transcription, Attagene multiplex; actives raise or lower the signal
How it was run: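 Measured here is mRNA induction from an MRE cis-element reporter in HepG2 after 24 h, quantified by fluorescence of labelled RT-PCR products on capillary electrophoresis; gain- and loss-of-signal fits use DMSO as baseline.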

[9] = ATG_PBREM_CIS: Attagene CIS-FACTORIAL HepG2 Assay for human Phenobarbital-responsive Enhancer Module (PBREM) (AID 2282955); settings: HepG2 PBREM cis-reporter, Attagene multiplexed transcription; actives raise or lower the signal
How it was run: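 Multiplexed cis-reporter readout in human hepatoma HepG2 cells; PBREM-regulated transcript quantified after 24 h exposure by fluorescent RT-PCR fragment analysis. Signal changes up or down fitted relative to DMSO.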

[10] = biological target: Paired box protein Pax-6 (Homo sapiens) (UniProt P26367); assay: ATG_Pax6_CIS: Attagene CIS-FACTORIAL HepG2 Assay for human Paired Box 6 (PAX6) (AID 2282956); settings: HepG2 CIS-FACTORIAL PAX6 reporter transcription, RNA readout; actives raise or lower the signal
Paired box protein Pax-6 (Homo sapiens), sequence (P26367 whole entry, looked up): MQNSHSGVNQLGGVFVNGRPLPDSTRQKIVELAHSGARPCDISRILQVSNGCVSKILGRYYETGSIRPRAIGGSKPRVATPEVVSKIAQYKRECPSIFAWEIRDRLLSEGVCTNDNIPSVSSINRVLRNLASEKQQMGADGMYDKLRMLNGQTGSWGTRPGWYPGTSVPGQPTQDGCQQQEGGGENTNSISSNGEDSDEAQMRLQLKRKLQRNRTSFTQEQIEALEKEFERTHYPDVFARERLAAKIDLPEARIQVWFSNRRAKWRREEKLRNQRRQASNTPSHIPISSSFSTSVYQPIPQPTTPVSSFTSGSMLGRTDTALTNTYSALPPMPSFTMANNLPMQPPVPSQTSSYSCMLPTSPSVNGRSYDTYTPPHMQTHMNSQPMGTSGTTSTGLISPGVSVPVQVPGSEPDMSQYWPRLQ
How it was run: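 Read-out is reporter transcript level, measured by RT-PCR with fluorescent primer extension and capillary electrophoresis after 24 h dosing of transfected HepG2 cells. Activity in either direction fitted relative to DMSO control.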

[11] = ATG_PPRE_CIS: Attagene CIS-FACTORIAL HepG2 Assay for human Peroxisome Proliferator-activated Response Element (PPRE) (AID 2282958); settings: HepG2 PPRE cis-element reporter, Attagene transcription factor profiling; actives raise or lower the signal
How it was run: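 DMSO served as negative control and baseline for bidirectional curve fitting. Signal came from PPRE-regulated reporter mRNA in HepG2 cells, measured 24 h post-dosing by RT-PCR, 6-FAM primer extension and capillary electrophoresis.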

[12] = ATG_Sox_CIS: Attagene CIS-FACTORIAL HepG2 Assay for human SRY-box transcription factor (SOX) (AID 2282960); settings: HepG2 Attagene cis-factorial SOX reporter, mRNA; actives raise or lower the signal
How it was run: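 Fluorescence-labelled cDNA fragments from reporter transcripts, sized by CE, give the signal. Cells: HepG2, transiently transfected with cis-regulated reporter units. Exposure 24 h; DMSO negative control; bidirectional curve fitting.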

[13] = biological target: Transcription factor Sp1 (Homo sapiens) (UniProt P08047); assay: ATG_Sp1_CIS: Attagene CIS-FACTORIAL HepG2 Assay for human Specificity Protein 1 (Sp1) (AID 2282961); settings: HepG2 Sp1 cis-reporter transcription, actives raise or lower the signal
Transcription factor Sp1 (Homo sapiens), sequence (P08047 whole entry, looked up): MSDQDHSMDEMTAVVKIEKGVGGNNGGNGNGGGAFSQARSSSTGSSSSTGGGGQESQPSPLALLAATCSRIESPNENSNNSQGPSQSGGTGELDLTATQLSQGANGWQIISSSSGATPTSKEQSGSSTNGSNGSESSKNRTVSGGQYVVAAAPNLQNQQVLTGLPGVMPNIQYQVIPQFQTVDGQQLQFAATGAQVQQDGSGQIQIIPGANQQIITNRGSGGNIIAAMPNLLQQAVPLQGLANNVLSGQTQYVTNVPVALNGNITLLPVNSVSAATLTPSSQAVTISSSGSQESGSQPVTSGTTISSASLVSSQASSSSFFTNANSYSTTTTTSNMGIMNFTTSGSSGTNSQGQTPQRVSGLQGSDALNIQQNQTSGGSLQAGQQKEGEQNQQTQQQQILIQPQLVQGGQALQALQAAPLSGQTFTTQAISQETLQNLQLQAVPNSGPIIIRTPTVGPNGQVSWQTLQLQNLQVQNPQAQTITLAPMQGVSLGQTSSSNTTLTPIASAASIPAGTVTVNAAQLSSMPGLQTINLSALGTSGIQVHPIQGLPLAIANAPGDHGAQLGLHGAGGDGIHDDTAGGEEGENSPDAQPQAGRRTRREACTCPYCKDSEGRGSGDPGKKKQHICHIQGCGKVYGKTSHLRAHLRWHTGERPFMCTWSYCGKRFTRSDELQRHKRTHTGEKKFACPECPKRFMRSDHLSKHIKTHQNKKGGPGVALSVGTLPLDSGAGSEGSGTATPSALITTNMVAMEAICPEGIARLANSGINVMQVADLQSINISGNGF
How it was run: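 Chemicals are dosed onto HepG2 cells transfected with multiple cis-promoter reporter constructs, and after 24 h reporter RNA is reverse-transcribed, PCR-amplified and resolved by capillary electrophoresis for fluorescence quantitation; activity is scored up or down against DMSO.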

[14] = ATG_SREBP_CIS: Attagene CIS-FACTORIAL HepG2 Assay for human Sterol Regulatory Element Binding (SREBP) (AID 2282962); settings: HepG2 Attagene cis-factorial SREBP reporter, mRNA; actives raise or lower the signal
How it was run: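 Endogenous SREBP activity read as cis-element-driven reporter transcript in transiently transfected HepG2, 24 h post-dosing; quantified via RT-PCR plus capillary electrophoresis of fluorescent fragments. Gain or loss of signal fitted relative to DMSO baseline.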

[15] = biological target: Signal transducer and activator of transcription 3 (Homo sapiens) (UniProt P40763); assay: ATG_STAT3_CIS: Attagene CIS-FACTORIAL HepG2 Assay for human Signal Transducer and Activator of Transcription 3 (STAT3) (AID 2282963); settings: HepG2, Attagene cis-factorial STAT3 reporter transcription; actives raise or lower the signal
Signal transducer and activator of transcription 3 (Homo sapiens), sequence (P40763 whole entry, looked up, the tested form may be a part): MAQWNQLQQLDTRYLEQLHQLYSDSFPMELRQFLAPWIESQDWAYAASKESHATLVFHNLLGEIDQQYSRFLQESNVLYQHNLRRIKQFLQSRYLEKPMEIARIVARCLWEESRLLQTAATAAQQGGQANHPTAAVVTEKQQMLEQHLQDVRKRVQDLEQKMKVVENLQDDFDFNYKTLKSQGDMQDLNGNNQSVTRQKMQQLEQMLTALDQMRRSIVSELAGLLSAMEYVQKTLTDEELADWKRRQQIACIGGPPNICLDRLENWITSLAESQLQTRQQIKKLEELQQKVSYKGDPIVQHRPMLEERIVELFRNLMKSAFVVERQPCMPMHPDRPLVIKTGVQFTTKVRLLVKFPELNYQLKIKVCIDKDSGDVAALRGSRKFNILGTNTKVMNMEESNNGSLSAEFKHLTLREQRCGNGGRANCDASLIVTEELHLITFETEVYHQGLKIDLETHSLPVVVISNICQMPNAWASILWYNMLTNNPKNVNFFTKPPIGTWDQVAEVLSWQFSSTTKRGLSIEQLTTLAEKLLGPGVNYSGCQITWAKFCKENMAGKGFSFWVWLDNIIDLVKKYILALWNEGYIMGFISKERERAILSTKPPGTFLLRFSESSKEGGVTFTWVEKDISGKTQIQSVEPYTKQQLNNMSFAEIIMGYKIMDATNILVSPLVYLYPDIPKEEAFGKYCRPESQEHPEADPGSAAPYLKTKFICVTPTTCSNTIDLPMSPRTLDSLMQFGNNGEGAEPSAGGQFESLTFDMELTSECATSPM
How it was run: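 Fluorescence intensity of 6-FAM-labelled reporter fragments, separated by capillary electrophoresis after RT-PCR, gave the signal. Cells were HepG2 transfected with cis-element reporter units and treated 24 h; fitting was bidirectional relative to DMSO.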

[16] = ATG_TA_CIS: Attagene CIS-FACTORIAL HepG2 Assay for human TA Basal Promoter (AID 2282964); settings: HepG2 Attagene CIS-factorial TA basal promoter reporter; actives raise or lower the signal
How it was run: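 HepG2 cells transiently transfected with multiple reporter units under cis promoter elements, reporting endogenous transcription factor activity; this endpoint tracks the TA basal promoter as background control. Reporter mRNA after 24 h dosing measured by RT-PCR/capillary electrophoresis; bidirectional fits versus DMSO.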

[17] = ATG_TCF_b_cat_CIS: Attagene CIS-FACTORIAL HepG2 Assay for human T-Cell-Factor with beta-catenin (TCF/b-cat) (AID 2282965); settings: HepG2 TCF/beta-catenin cis-reporter transcription, actives raise or lower the signal
How it was run: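 Cells of the HepG2 line carry transiently transfected reporter units whose promoters respond to endogenous factors. Twenty-four hours post-dosing, reporter mRNA induction is measured by fluorescent RT-PCR and capillary electrophoresis, with DMSO as baseline.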

[18] = ATG_TAL_CIS: Attagene CIS-FACTORIAL HepG2 Assay for human TAL Basal Promoter (AID 2282966); settings: HepG2 Attagene cis-factorial TAL promoter reporter; actives raise or lower the signal;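 note: background control endpoint measuring basal TAL promoter reporter mRNA not a specific factor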
How it was run: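 Background-control endpoint: basal TAL promoter reporter transcripts in transiently transfected HepG2, measured 24 h after dosing. Read-out by RT-PCR with fluorescent primer extension and capillary electrophoresis; gain or loss of signal fitted relative to DMSO.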

[19] = ATG_RORE_CIS: Attagene CIS-FACTORIAL HepG2 Assay for human RAR-related Orphan Receptor Element (RORE) (AID 2282959); settings: HepG2 Attagene cis-factorial RORE reporter, mRNA; actives raise or lower the signal
How it was run: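 Transfect HepG2 with MRTUs; treat 24 h; extract RNA; RT with oligo(dT); PCR with reporter-specific primers; 6-FAM primer extension; HpaI digest 2 h at 37 C; capillary electrophoresis. Fit vs DMSO, bidirectional.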

[20] = ATG_PXRE_CIS: Attagene CIS-FACTORIAL HepG2 Assay for human Pregnane X Receptor Element (PXRE) (AID 2282957); settings: HepG2 Attagene CIS-FACTORIAL PXRE reporter, mRNA; actives raise or lower the signal
How it was run: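 Reporter transcripts under endogenous PXR-responsive cis-regulation quantified from total RNA of transfected HepG2 cells 24 h post-dosing, via RT-PCR with fluorescent primer extension and capillary electrophoresis. Gain or loss of signal fitted against DMSO baseline.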

Measured: AC50

CCOP(=S)(OCC)SCS(=O)(=O)CC
not listed: [19] | [20]
inactive: all other assays above

O=C(CBr)OCc1ccccc1
not listed: [20]
inactive: all other assays above

O=NN1CCCC1
not listed: [12] | [15]
inactive: all other assays above

CCCCC(CC)COP(=O)(Oc1ccccc1)Oc1ccccc1 (centres undefined)
active: [5] 100 µM | [7] 72 µM | [8] 50.1 µM | [10] 100 µM | [20] 0.516 µM | [11] 37.7 µM | [13] 126 µM | [14] 35.4 µM | [16] 55.3 µM
not listed: [12]
inactive: all other assays above

Cc1ccc2c(c1N)C(=O)c1ccccc1C2=O
not listed: [12] | [20]
inactive: all other assays above

Cn1[nH]nnc1=S
active: [5] 27 µM
not listed: [12] | [15] | [20]
inactive: all other assays above

FC(F)(F)c1ccc(Cl)cc1
inactive: all assays above

CC(C)(C)OOC(C)(C)C
not listed: [12] | [15]
inactive: all other assays above

O=[N+]([O-])c1ccc(Cl)c(Cl)c1
not listed: [20]
inactive: all other assays above

OCC(F)(F)OC(F)(F)C(F)(F)OC(F)(F)C(F)(F)OC(F)(F)F
inactive: [1] | [2] | [3] | [5] | [6] | [7] | [8] | [9] | [10] | [11] | [19] | [13] | [14] | [15] | [16] | [17] | [18]
active: [2] 90 µM | [7] 75.6 µM | [8] 75.7 µM

COC(N)=O
active: [5] 100 µM
inactive: all other assays above

CCCCOCC1CO1 (centres undefined)
inactive: all assays above

O=C(O)C(F)(F)OC(F)(F)C(F)(F)OC(F)(F)F
active: [11] 96.5 µM and 114 µM
not listed: [12] | [15]
inactive: all other assays above

Nc1ccc([N+](=O)[O-])cc1Cl
not listed: [12] | [15] | [20]
inactive: all other assays above

CCCCN(CC)C(=O)SCCC
not listed: [12] | [20]
inactive: all other assays above

— PubChem BioAssay (EPA / NIEHS)
